PubChem BioAssay (NCATS)
Results filed as inconclusive are left out. Entries that show only a call come without a potency. The source made the active and inactive calls. Calls follow the shape of the dose curve; as a rule, active = well fitted curve in the direction sought with a large enough effect; inconclusive = small, poorly fitted or top-dose-only effect, or another doubt; inactive = no such curve, though single readings can be large; an effect the other way counts as inactive or inconclusive.

Legend:
[1] = molecular target: Glutathione peroxidase 1 (Homo sapiens) (UniProt P07203); experiment: Primary qHTS Assay for Inhibitors of Recombinant Selenoprotein Glutathione Peroxidase 1 (GPX1) (AID 1845191); conditions: recombinant GPX1, GR-coupled NADPH fluorescence, 15 min; series mostly up to 48.8 µM; also: nearly all actives have a fitted effect of over 65% in size
Method in brief: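 GR-coupled readout: NADPH consumption tracked by fluorescence, ex 340/em 450 nm, at t=0 and after 15 min at RT. Final mix 10 nM GPX1, 1 mM GSH, 0.5 mM CHP, 0.5 mM NADPH, 100 nM GR, 0.01% BSA, following 30 min enzyme–compound preincubation.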

[2] = molecular target: Phospholipid hydroperoxide glutathione peroxidase GPX4 (Homo sapiens) (UniProt P36969); experiment: Primary qHTS Assay for Inhibitors of Recombinant Selenoprotein Glutathione Peroxidase 4 (GPX4) (AID 1845192); conditions: recombinant GPX4, GR-coupled NADPH fluorescence, 15 min; series mostly up to 50 µM; also: nearly all actives have a fitted effect of over 65% in size
Method in brief: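 Steps: GPX4 plus compound, 30 min RT; add GR/GSH/NADPH master mix; start with cumene hydroperoxide; read 340/450 nm fluorescence at 0 and 15 min. Finals were 200 nM GPX4, 1 mM GSH, 0.5 mM CHP, 0.5 mM NADPH, 100 nM GR.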

[3] = molecular target: Metallo-beta-lactamase type 2 (Klebsiella pneumoniae) (UniProt C7C422); experiment: qHTS to identify inhibitors of the New Delhi Metallo-beta-lactamase (NDM): assay validation screen against the NCATS LOPAC Collection (AID 1794843); conditions: NDM-1 enzyme, nitrocefin hydrolysis, absorbance 485 nm; series mostly up to 38.4 µM;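 also: nitrocefin turnover by NDM-1 measured as 485 nm absorbance at plateau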
Method in brief: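 Nitrocefin hydrolysis (50 uM substrate stock) by NDM-1, 2 nM final, was followed by 485 nm absorbance after compound preincubation; buffer was 50 mM HEPES pH 7.0, 1 uM ZnSO4, 0.01% Tween20.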

Chain of Metallo-beta-lactamase type 2 (Klebsiella pneumoniae) (C7C422 whole entry, looked up): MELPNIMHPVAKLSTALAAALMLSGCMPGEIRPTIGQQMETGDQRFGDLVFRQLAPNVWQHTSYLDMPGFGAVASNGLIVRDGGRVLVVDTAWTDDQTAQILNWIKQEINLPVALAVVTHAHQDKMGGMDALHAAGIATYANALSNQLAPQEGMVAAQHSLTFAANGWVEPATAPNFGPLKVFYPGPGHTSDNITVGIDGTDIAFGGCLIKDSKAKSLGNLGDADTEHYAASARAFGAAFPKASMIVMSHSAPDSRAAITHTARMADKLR
Chain of Glutathione peroxidase 1 (Homo sapiens) (P07203 whole entry, looked up): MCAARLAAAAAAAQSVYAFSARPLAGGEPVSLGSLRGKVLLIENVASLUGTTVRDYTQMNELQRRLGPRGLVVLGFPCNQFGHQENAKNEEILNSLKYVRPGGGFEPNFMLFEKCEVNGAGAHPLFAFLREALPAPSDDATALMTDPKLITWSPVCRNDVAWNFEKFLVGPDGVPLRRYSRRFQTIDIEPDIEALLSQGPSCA
Chain of Phospholipid hydroperoxide glutathione peroxidase GPX4 (Homo sapiens) (P36969 whole entry, looked up): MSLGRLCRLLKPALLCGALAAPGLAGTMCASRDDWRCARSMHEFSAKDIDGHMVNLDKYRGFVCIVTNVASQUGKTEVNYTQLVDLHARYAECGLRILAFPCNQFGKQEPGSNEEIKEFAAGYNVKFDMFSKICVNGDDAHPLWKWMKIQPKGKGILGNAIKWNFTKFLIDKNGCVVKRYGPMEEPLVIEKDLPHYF

SMILES	Potency [1]	Potency [2]	Potency [3]
CC(=O)/C(C)=N/O	inactive	inactive	
O=C1OC(=O)C2C3CCC(O3)C12 (centres undefined)	inactive	inactive	
N[C@H](C(=O)O)[C@H](Cc1ccccc1)C(=O)O	inactive	inactive	
O=c1[nH]c(=S)[nH]c(-c2ccccc2)c1Cc1c(O)ccc2ccccc12	inactive		
CNCCc1cnc(CCC(c2ccccc2)c2ccccc2)[nH]1	inactive	inactive	
O=[N+]([O-])c1cccc2cn[nH]c12	inactive	inactive	inactive
CN[C@H](CC(=O)O)C(=O)O	inactive	inactive	
COc1ccccc1N1CCN(CCN(C(=O)c2ccc(F)cc2)c2ccccn2)CC1	inactive	inactive	
CC(=O)O[C@H]1Cc2ccccc2N(C(N)=O)c2ccccc21	inactive	inactive	inactive
Nc1nc2ccc(Cl)cc2c2nc(-c3ccco3)nn12	inactive	inactive	inactive
CC(N)(Cc1ccc(O)c(O)c1)C(=O)O (centres undefined)	inactive	inactive	
CN(C)CCCc1cc(C(=O)Nc2ccc(-c3ccncc3)cc2)ccc1O	inactive	inactive	inactive
CC(C)NC[C@H](O)COc1cccc2ccccc12	inactive	inactive	
[Li+]	inactive	inactive	inactive
C[C@@H](NCCc1ccc(O)cc1)[C@@H](O)c1ccc(O)cc1	inactive	inactive	inactive
N#CC(=C(\N)Sc1ccccc1N)/C(C#N)=C(/N)Sc1ccccc1N		inactive	inactive
Cc1ccccc1/C=C/C1=NCCN1	inactive	inactive	
O=c1cc(-c2ccccc2)[nH]c2nc(Cl)ccc12	inactive	inactive	
N=C(N)c1ccc(OCCCCCOc2ccc(C(=N)N)cc2)cc1 (tested in a mixture with another compound)	inactive		
CSc1nc(N)c2ncn([C@@H]3O[C@H](COP(=O)(O)OP(=O)(O)O)C(O)[C@H]3O)c2n1 (some centres undefined)	inactive	inactive	
